Rows were chosen to be rich in hits. Some 11% of all compounds tested hit in one or more screens of this group.
NIH3T3 tox: NIH 3T3 cell cytotoxicity; NIH 3T3 viability, CellTiter-Glo ATP luminescence, 48-72 h; Potency, µM (highest dose often 96.7 µM), most hits filed as inhibitors; actives 4.3% (n = 94,000); AID 1345082; further: nearly all actives have a fitted effect of over 55% in size
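Mouse fibroblast NIH 3T3 cells, 400 per well, received compound via pintool and were incubated for 48 or 72 hr prior to CellTiter-Glo ATP luminescence measurement.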
HEK cytotox: HEK 293 cell cytotoxicity | Potency, µM (doses to about 115 µM), actives largely listed as inhibitors | HEK 293 viability, ATP luminescence (CellTiter-Glo), 48-72 h | actives 6.6% (n = 94,000); further: nearly all actives have a fitted effect of over 60% in size
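Read-out: CellTiter-Glo ATP luminescence. Cells: HEK 293, 250 cells/well. Exposure: 48 or 72 hr, 37 degree Celsius.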
NPR1 antag: blocks ANP-stimulated signaling of human Npr1 receptor | HEK293 hNpr1 GloSensor cGMP, ANP-stimulated luminescence | actives 1.6% (n = 76,000) | P16066 | AID 1347048 | Potency, µM (titrated, usually from 46.3 µM), actives largely listed as inhibitors; calls by dose curve; further: nearly all actives have a fitted effect of over 60% in size
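Compound pre-incubated 30 min at room temperature on GloSensor-loaded HEK293 cells stably carrying hNpr1 and the pGS-40F cGMP biosensor. Stimulation uses hNppA at 0.1 nM final; luminescence is taken at baseline and 20 min post-agonist.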
Luciferase inh: blocks purified firefly luciferase enzyme activity; AID 1347043; actives 2.5% (n = 76,000); purified P. pyralis luciferase, luminescence, biochemical; P08659; Potency, µM (top dose mostly 115 µM), actives largely listed as inhibitors; further: nearly all actives have a fitted effect of over 65% in size
Target sequence (P08659 whole entry, looked up): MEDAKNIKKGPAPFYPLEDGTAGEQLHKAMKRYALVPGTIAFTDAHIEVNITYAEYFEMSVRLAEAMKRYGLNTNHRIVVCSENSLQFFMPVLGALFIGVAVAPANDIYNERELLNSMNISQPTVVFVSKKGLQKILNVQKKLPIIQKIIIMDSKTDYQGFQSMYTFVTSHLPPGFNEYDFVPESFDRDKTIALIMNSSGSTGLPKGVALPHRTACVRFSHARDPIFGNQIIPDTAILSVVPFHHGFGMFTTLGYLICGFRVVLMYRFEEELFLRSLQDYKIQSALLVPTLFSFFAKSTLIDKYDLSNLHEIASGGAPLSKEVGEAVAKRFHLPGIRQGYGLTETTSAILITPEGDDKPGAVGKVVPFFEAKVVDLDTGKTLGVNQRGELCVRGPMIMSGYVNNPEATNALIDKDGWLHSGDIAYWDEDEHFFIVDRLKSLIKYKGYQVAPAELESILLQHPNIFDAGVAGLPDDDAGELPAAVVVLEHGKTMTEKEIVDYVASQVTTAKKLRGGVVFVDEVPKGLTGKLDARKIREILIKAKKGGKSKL
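Inhibitors were tested against purified firefly luciferase in a biochemical, low-substrate format (both substrates at 10uM) and luminescence measured with a CCD imager.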
Numbers stand for hits; – = inactive; ? = inconclusive; · = no result given. Unless noted, the call rests on the fitted dose curve; in most records, active means well fitted curve in the direction sought with a large enough effect; inconclusive means small, poorly fitted or top-dose-only effect, or another doubt; inactive means no such curve, though single readings can be large; an effect the other way counts as inactive or inconclusive.

SMILES	NIH3T3 tox	HEK cytotox	NPR1 antag	Luciferase inh
COc1cccc(CN2Cc3nc(-c4c(C)noc4C)ccc3OCC2=O)c1	40µM	?	–	–
COc1cccc(-c2noc(Nc3cc(OC)c(OC)c(OC)c3)n2)c1	?	44.7µM	–	?
O=C(O)C1(c2ccccc2)CCN(S(=O)(=O)c2cccs2)CC1	?	–	·	·
O=c1cc(-c2ccncc2)oc2c(-c3cccc4[nH]ccc34)nccc12	?	25µM	–	–
CC(=O)Nc1cccc(-c2ccnc(-c3nnc(C)n3CCN3CCOCC3)c2)c1	?	–	–	–
O=C(CN1CCOCC1)N1CCNc2cnc(Nc3ccc(-n4ccnc4)cc3)nc2C1	39.8µM	–	–	–
O=C(Nc1cccc(Cl)c1)N[C@H]1C[C@H]2C(=O)NC[C@@H](CCC(=O)N3CCc4ccccc43)N2C1	–	–	–	–
O=C(NCc1ccccc1F)c1ccc2c(c1)CN(Cc1cccc(F)c1)CCO2	?	?	–	–
CC(c1ccccc1)N1CCN(c2cccc(CN(C)[S+](C)(=O)[O-])c2F)CC1 (centres undefined)	?	79µM	·	·
CCn1ncc(N2CCCC(CC(=O)NC3CCN(C)CC3)C2)cc1=O (centres undefined)	–	–	·	·
CCNC(=O)N[C@H]1CO[C@H]2[C@@H]1OC[C@@H]2Nc1nccc(-c2ccc(-c3ccccc3)cc2)n1	–	10µM	11.2µM	?
O=C1NC(=NC2CCCCC2)C2(CCCN([S+](=O)([O-])c3cccc(C(F)(F)F)c3)C2)N1c1cccnc1 (centres undefined)	–	?	–	–
COCCN(C)C(=O)c1coc(COc2ccc(F)cc2Cl)n1	?	–	–	–
Cc1cccc(N2CCN(C(=O)c3noc(-c4ccc5c(c4)OCO5)n3)CC2)c1	?	?	–	22.4µM
O=C(CCC1CCN(c2cc(NC3CC3)ncn2)CC1)Nc1ccccc1	–	?	?	?
O=C(Cc1ccsc1)N1CCC(n2cc(-c3nc(-c4ccccc4)no3)nn2)C1 (centres undefined)	–	?	–	56µM
COC(=O)c1cccc(COCC2=CC(C)(C)COc3ccc(OC)cc32)c1	?	28.2µM	·	·
O=C(NCc1ccccn1)c1nc2sccn2c1-c1cccc(C(F)(F)F)c1	32µM	?	·	·
COc1cccc(C(=O)N2CC(Oc3cccc(-c4nc(-c5ccccc5)no4)c3)C2)c1	?	?	–	?
COc1ccc(-c2cc(N3CCCN(C(=O)c4ccc(OC)cc4OC)CC3)n[nH]2)cc1	?	40µM	?	–
Cc1nn2c(c1-c1ccccc1Oc1ccccc1)N(C(=O)c1cnccn1)CCC2	?	–	–	–
COCCN1CCCCCC(O)c2cc(C(=O)N(C)Cc3cccnc3)ccc21 (centres undefined)	?	?	–	–
COc1ccc(-c2cc(N3CCCC(NC(=O)c4ccccc4Cl)C3)n[nH]2)cc1 (centres undefined)	?	?	–	45µM
Cc1noc(C)c1-c1cc2c(cc(-c3ccccc3)n2C)c(-c2ccnn2C)n1	?	35.5µM	–	–
O=c1ncn(CC2CC2)c2ccc(-c3ccc4c(c3)OCO4)nc12	?	–	–	45µM
SMILES	NIH3T3 tox	HEK cytotox	NPR1 antag	Luciferase inh
NC(=O)c1cccc(CN2CCC3(Cc4ccccc4N(C(=O)C4CCCC4)C3)C2)c1 (centres undefined)	–	79µM	·	·
COc1ccc(-c2[nH]nc3ncc(-c4ccccc4O)nc23)cc1F	?	?	–	–
COc1ccc(Cl)cc1S(=O)(=O)N1CCC(n2cnnc2-c2ccccc2)CC1	?	–	–	–
CCOCC(=O)N1CCc2nc3cc(-c4ccc(OC)cc4)[nH]n3c(=O)c2C1	?	?	–	?
O=C(c1nc2sccn2c1-c1ccc(C(F)(F)F)cc1)N1CCCCC1	–	?	·	·
COc1cccc(NC(=O)c2ccc3c(c2)NC(C)(CNc2ccccc2)CO3)c1 (centres undefined)	28µM	40µM	?	?
CCc1nc(CN2CCOC(c3ccc4cc(OC)ccc4c3)C2)no1 (centres undefined)	?	?	–	39.8µM
Cc1cccc(C(=O)N2CCC3(CC2)CC2C(=O)NCCN2C3)c1 (centres undefined)	–	–	·	·
COc1cccc(CN2CC(O)CN(C(=O)OCC(C)C)CC2=O)c1OC (centres undefined)	?	–	·	·
Cc1ccc(C(=O)N2CCC3(CC2)NC(=O)N(c2ccc(F)cc2)N3)c(C)c1	?	?	–	–
O=c1n(-c2ccc([N+](=O)[O-])cc2)nc2n1CCN(Cc1ccc(OC(F)(F)F)cc1)C2	?	35µM	18µM	–
O=C(c1ccncc1)N1CCCC(CCc2ccc(F)cc2)C1 (centres undefined)	?	40µM	?	–
CCOCC1(C)COc2ccc(C(=O)Nc3ccccn3)cc2N1 (centres undefined)	?	?	?	15.8µM
CCOCC1(C)COc2ccc(C(=O)Nc3cccc(N(C)C)c3)cc2N1 (centres undefined)	?	?	–	63µM
Cc1noc(C)c1-c1cc2cc(CN(C)C)oc2c(Nc2cccc([S+](C)(=O)[O-])c2)n1	45µM	50µM	–	–
COc1ccc(-c2cnc3n[nH]c(-c4ccc(F)cc4C)c3n2)cn1	50µM	50µM	–	–
CS(=O)(=O)c1cnc(NC2CCCCCC2)nc1C1CCCNC1 (centres undefined)	–	–	–	–
CNC(=O)c1cc(C)nc2onc(C3CCN(C(=O)c4ccccc4F)CC3)c12	–	–	·	·
O=C(NC1CCN(c2cc(-c3ccc(Cl)cc3)[nH]n2)CC1)c1ccncc1	?	28.2µM	?	–
CN(C)[C@@H]1CN(Cc2ccc(F)c(F)c2)CC[C@@H]1CO	–	–	·	·
O=C(NC1CC1)c1nc(-c2cccc(C(F)(F)F)c2)c2cnccn12	–	79.4µM	–	–
CN(Cc1cccc(F)c1)C1CN(C(=O)OC(C)(C)C)C1	–	–	·	·
Cc1cc(C(=O)N2CCC(CC(=O)N(C)Cc3ccccc3)C2)n(C)n1 (centres undefined)	–	–	·	·
O=C(N[C@@H]1CN(Cc2cccc(F)c2)C[C@H]1CO)c1ccccc1	?	7.1µM	–	–
CC(C)C[C@@H]1N[C@H](C(=O)NC2CCC2)Cc2cn(Cc3ccncc3)c3cccc1c23	79.4µM	?	?	–
O=C(c1cncc(Br)c1)N1CCC(CCOc2ccccc2F)C1 (centres undefined)	?	40µM	–	–
COCC(=O)N1CCN(C(=O)c2nc3cccnc3n(CCc3ccccc3)c2=O)CC1	–	–	·	·
O=C([C@H]1CCCN1C(=O)c1cccc(Cl)c1)N1CCC(N2CCOC2=O)CC1	–	–	·	·
CC(=O)N1CC(CN2C(=O)c3c(c(C)nn3-c3ccccc3)C2C)C1 (centres undefined)	–	?	·	·

High-throughput results as filed in PubChem BioAssay.
